Records with an inconclusive call do not appear. Active and inactive are the calls of the source. Unless noted, calls come from the whole dose curve; as a rule, active = well fitted curve in either direction with a large enough effect (not every such curve was filed as active); inconclusive = small, poorly fitted or top-dose-only effect, or another doubt; inactive = flat fitted curve, though single readings scatter.
Assays:
[1] = biological target: Lysosomal acid glucosylceramidase (Homo sapiens) (UniProt P04062); assay: Glucocerebrosidase-p2 (AID 348; in the data active = potency below about 10 µM; note: potency is the fitted concentration of half-maximal effect); conditions: purified GBA, blue fluorogenic substrate, 40 min
Lysosomal acid glucosylceramidase (Homo sapiens), sequence (P04062 whole entry, looked up): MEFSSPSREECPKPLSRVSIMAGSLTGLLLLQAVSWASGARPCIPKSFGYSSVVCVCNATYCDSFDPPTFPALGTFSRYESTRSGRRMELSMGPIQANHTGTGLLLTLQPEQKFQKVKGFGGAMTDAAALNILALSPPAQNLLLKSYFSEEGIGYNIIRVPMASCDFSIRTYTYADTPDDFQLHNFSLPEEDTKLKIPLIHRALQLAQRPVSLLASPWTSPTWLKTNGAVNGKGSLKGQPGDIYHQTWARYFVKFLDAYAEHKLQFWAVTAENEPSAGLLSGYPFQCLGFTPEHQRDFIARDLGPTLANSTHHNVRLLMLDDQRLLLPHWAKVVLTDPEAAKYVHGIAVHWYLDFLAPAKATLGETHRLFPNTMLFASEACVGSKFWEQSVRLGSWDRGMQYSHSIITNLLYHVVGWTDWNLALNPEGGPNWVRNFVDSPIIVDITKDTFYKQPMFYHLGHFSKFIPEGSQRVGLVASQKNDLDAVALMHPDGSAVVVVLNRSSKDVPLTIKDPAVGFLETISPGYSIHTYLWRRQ
How it was run: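 Normal human glucocerebrosidase (0.2 nM) with blue fluorogenic substrate (80 uM final) in citrate/phosphate pH 5.9 with 10mM sodium taurocholate, 0.01% tween-20; 40 min RT, NaOH/glycine stop; fluorescence Ex 365/Em 440; AC50 from a titration from 0.6 nM upwards.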

[2] = AP1 Signaling Pathway (AID 357); conditions: ME-180 AP-1-bla reporter, EGF-induced, beta-lactamase ratio, 5 h; at 7.69 µM (top of the series) unless noted; note: % is set by controls: 0 for no effect and ±100 for the full control effect
How it was run: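 ME-180 cells with beta-lactamase reporter under AP-1 response element, stimulated with EC50 EGF; compounds tested in titration series, 5 h at 37 °C. CCF4 substrate added 2.5 h at room temperature; 460/530 nm emission ratio gave %activity and AC50.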

[3] = biological target: Cytochrome P450 1A2 (Homo sapiens) (UniProt P05177); assay: p450-cyp1a2 (AID 410; calls by dose curve; note: potency is the fitted concentration of half-maximal effect;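 for activity change, negative = inhibition: -100% = full effect of reference inhibitor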); conditions: recombinant CYP1A2, luciferin-ME demethylation, luminescence; series mostly up to 11.4 µM
Cytochrome P450 1A2 (Homo sapiens), sequence (P05177 whole entry, looked up): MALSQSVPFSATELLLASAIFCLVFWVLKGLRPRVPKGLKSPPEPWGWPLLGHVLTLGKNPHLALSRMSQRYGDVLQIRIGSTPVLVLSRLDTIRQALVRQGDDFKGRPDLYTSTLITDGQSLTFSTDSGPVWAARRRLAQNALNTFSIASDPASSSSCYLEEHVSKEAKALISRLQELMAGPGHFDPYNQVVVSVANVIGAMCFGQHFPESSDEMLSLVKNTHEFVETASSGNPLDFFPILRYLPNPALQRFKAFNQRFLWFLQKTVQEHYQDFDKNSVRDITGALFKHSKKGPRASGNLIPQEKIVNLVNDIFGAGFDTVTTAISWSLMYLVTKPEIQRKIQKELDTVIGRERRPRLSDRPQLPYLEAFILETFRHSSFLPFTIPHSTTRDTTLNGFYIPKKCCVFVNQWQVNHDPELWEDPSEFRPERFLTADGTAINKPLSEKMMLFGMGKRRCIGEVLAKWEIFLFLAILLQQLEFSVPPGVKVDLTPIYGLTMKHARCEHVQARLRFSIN
How it was run: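 Luminescent demethylation readout: Luciferin-ME (100uM, equal to Km) turned over by 20nM CYP1A2 for 60 min at room temperature after NADPH regeneration addition, following 10 min compound preincubation. Normalization used 57 uM furafylline as full inhibition.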

[4] = NFAT Signaling Pathway (AID 444); conditions: Jurkat NFAT-bla M1, carbachol, beta-lactamase ratio, 5 h; at 7.69 µM (top of the series) unless noted;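 note: carbachol stimulus at about its EC50 of 1 µM final; % is set by controls: 0 for no effect and ±100 for the full control effect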
How it was run: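 Jurkat cells with NFAT-driven β-lactamase reporter and co-expressed M1 receptor, stimulated with carbachol (final 1 uM, ~EC50), compound titration, 5 h at 37 °C. CCF4 loaded 1 h at RT; 460/530 nm ratio gave %activity and AC50.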

[5] = Stat Signaling Pathway (AID 446); conditions: ME-180 (cervical carcinoma) SIE beta-lactamase reporter, IL-6 stimulated, 5 h; at 7.69 µM (top of the series) unless noted;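 note: ME-180 cervical cancer cells given 40 pM IL-6 alongside compound; SIE-controlled beta-lactamase reporter measured as 460/530 nm FRET emission ratio; % is set by controls: 0 for no effect and ±100 for the full control effect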
How it was run: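 FRET read-out (405 nm excitation, 460/530 nm emission) of a beta-lactamase reporter under a STAT-inducible element in ME-180 cervical carcinoma cells. Cells with compound receive 40 pM IL-6 for 5 h. Values are normalised to AC90 stimulation and AC90 JAK-inhibitor controls.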

[6] = biological target: Glucocorticoid receptor (Homo sapiens) (UniProt P04150); assay: GR-GFP Redistribution (AID 450;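 active = compounds whose dose series gives a full or clear partial fitted curve of increased nuclear translocation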; note: potency is the fitted concentration of half-maximal effect); conditions: U2OS GR-GFP nuclear translocation, laser cytometry, 2 h
Glucocorticoid receptor (Homo sapiens), sequence (P04150 whole entry, looked up, the tested form may be a part): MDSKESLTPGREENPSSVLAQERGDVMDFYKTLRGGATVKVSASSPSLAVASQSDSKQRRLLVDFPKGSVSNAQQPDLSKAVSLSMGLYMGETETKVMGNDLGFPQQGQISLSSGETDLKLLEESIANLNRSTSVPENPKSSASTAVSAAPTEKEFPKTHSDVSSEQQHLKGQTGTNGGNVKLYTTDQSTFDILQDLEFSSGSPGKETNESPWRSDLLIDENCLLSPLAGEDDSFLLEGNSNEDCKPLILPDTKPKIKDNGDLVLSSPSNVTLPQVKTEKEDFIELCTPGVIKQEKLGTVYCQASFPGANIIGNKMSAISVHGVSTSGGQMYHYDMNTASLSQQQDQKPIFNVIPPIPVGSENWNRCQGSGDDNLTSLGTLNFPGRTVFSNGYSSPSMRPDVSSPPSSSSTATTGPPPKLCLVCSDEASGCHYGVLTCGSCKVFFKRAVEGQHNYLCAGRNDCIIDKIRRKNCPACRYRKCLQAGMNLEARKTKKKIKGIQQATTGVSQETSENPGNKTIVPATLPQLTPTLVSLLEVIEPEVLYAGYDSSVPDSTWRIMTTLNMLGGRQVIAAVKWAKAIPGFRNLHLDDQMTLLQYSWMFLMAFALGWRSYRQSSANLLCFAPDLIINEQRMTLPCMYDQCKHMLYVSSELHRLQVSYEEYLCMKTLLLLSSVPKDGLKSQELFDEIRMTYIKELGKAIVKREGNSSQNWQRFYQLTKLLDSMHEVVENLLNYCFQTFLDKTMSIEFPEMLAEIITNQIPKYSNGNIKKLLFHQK

[7] = biological target: Glucocorticoid receptor (Homo sapiens) (UniProt P04150); assay: GR-EFC Redistribution (AID 451; calls by dose curve; note: potency is the fitted concentration of half-maximal effect); conditions: CHO-K1 GR-EFC translocation, beta-gal luminescence, 2 h
How it was run: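 CHO-K1 cells expressing nuclear EA and GR-ED fragments of b-gal; compounds titrated up to 46 uM final, 2 h at 37 C. GR nuclear translocation read as complemented b-gal luminescence after 1 h RT detection.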

[8] = biological target: Mitogen-activated protein kinase 10 (Mus musculus) (UniProt Q61831); assay: JNK3 AlphaScreen Assay (AID 530); conditions: JNK3 lysate, c-Jun phosphorylation; series mostly up to 11.4 µM;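 note: kinase came from lysate of stimulated human HepG2 cells; signal reports phosphorylation of biotinylated GST-cJun 1-79 at Ser73 with 10 µM ATP; % is set by controls: 0 for no effect and ±100 for the full control effect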
How it was run: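 Activity was read by AlphaScreen after JNK3-containing HepG2 lysate (cytokine pre-activated) phosphorylated biotinylated GST-cJun with 10 uM ATP at room temperature. Phospho-Ser73 cJun antibody with Protein-A acceptor beads provided detection.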

[9] = biological target: 3',5'-cyclic-AMP phosphodiesterase 4B (Homo sapiens) (UniProt Q07343); assay: qHTS Assay for Inhibitors of PDE-IV (AID 607; active = well fitted activation curve with a large enough effect in the main read-out, with a control signal flat, not every such curve was filed as active; note: % of control where 0% means no effect); conditions: HEK293 ACTOne CNG channel cells, membrane potential fluorescence; series mostly up to 22.9 µM
3',5'-cyclic-AMP phosphodiesterase 4B (Homo sapiens), sequence (Q07343 whole entry, looked up): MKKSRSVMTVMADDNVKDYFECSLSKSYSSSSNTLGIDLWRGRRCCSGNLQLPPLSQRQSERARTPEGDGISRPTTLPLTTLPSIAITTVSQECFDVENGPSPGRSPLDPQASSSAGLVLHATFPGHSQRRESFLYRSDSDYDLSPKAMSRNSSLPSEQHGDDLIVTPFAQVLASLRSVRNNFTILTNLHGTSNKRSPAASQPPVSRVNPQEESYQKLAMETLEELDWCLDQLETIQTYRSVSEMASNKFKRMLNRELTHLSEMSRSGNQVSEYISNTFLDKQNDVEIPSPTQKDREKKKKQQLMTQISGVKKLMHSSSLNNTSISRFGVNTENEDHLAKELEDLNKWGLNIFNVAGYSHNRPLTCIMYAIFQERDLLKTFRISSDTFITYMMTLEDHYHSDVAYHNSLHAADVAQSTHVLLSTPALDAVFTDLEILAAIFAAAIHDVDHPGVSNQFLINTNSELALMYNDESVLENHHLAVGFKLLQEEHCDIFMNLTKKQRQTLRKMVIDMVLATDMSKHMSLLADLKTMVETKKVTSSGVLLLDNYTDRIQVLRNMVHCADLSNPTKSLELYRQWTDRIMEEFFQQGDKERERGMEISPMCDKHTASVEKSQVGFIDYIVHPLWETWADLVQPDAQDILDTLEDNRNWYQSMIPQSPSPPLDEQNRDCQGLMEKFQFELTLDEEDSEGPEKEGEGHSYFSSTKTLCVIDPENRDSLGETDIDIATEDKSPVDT
How it was run: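 Cell-based read-out of cAMP via a modified cyclic nucleotide-gated channel and membrane potential dye (535/590 nm) in HEK293 cells expressing PDE4 endogenously. Compounds tested up to 22.9 uM final; 100 uM RO 20-1724 reference.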

[10] = biological target: Cytochrome P450 3A4 (Homo sapiens) (UniProt P08684); assay: qHTS Assay for Inhibitors and Substrates of Cytochrome P450 3A4 (AID 884; active = well fitted curve in the direction sought with a large enough effect; an effect the other way counts as inactive or inconclusive; note: potency is the fitted concentration of half-maximal effect; nearly all actives have a fitted effect of over 50% in size); conditions: recombinant CYP3A4, Luciferin-PPXE luminescence; series mostly up to 57.1 µM
Cytochrome P450 3A4 (Homo sapiens), sequence (P08684 whole entry, looked up): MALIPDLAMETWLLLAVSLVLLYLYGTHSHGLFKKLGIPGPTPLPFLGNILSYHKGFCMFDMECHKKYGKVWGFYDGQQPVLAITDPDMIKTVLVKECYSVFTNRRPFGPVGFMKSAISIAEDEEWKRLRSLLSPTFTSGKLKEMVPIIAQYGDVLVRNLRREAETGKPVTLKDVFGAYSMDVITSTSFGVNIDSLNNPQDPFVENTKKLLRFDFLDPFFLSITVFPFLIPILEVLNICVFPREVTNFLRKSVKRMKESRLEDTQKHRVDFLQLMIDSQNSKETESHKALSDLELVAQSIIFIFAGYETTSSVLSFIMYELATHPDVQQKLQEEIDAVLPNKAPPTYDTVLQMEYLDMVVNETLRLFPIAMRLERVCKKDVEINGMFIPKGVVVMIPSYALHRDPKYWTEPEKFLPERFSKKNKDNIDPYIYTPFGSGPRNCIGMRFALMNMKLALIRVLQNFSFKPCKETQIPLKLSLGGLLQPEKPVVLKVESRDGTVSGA
How it was run: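 Luminescent readout of luciferin produced by CYP3A4 (20 nM) dealkylation of Luciferin-PPXE, 25 uM (its KM). NADPH-driven reaction ran 60 min at RT after 10 min compound preincubation; data scaled to 57 uM ketoconazole as 100% inhibition.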

[11] = biological target: Cytochrome P450 3A4 (Homo sapiens) (UniProt P08684); assay: qHTS Assay for Activators of Cytochrome P450 3A4 (AID 885; active = well fitted curve in the direction sought with a large enough effect; an effect the other way counts as inactive or inconclusive; note: nearly all actives have a fitted effect of over 65% in size); conditions: recombinant CYP3A4, Luciferin-PPXE luminescence, 60 min; series mostly up to 11.4 µM
How it was run: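 Luminescent readout of luciferin formed from 25 uM Luciferin-PPXE (KM level) by 20 nM CYP3A4 in 200 mM KPO4, with 60 min NADPH-driven reaction at room temperature after 10 min compound exposure. Ketoconazole (57 uM) defined 100% inhibition.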

[12] = biological target: Cytochrome P450 2C19 (Homo sapiens) (UniProt P33261); assay: qHTS Assay for Inhibitors and Substrates of Cytochrome P450 2C19 (AID 899; active = well fitted curve in the direction sought with a large enough effect; an effect the other way counts as inactive or inconclusive; note: potency is the fitted concentration of half-maximal effect; nearly all actives have a fitted effect of over 60% in size); conditions: recombinant CYP2C19, luciferin-H EGE luminescence; series mostly up to 11.4 µM
Cytochrome P450 2C19 (Homo sapiens), sequence (P33261 whole entry, looked up): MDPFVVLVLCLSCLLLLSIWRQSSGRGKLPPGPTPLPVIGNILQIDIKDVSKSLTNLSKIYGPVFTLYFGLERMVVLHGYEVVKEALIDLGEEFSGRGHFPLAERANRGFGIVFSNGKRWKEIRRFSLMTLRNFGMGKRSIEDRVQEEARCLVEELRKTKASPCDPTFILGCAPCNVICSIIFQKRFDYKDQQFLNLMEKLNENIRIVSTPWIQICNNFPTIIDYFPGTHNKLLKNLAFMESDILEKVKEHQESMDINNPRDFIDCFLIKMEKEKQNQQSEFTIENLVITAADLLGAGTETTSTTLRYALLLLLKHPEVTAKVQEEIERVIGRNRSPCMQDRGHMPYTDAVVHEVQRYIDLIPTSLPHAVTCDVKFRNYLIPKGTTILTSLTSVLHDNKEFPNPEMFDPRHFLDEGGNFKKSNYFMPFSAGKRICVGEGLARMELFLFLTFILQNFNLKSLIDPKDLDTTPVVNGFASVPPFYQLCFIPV
How it was run: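 5 nM human CYP2C19 with 10uM Luciferin-H EGE (at KM) in 50mM KPO4, compound preincubated 10 min at 37C, then NADPH regeneration for 60 min at 37C. Luciferin read by luminescence after detection reagent; normalized to 57uM ketoconazole as full inhibition.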

[13] = biological target: Cytochrome P450 2D6 (Homo sapiens) (UniProt P10635); assay: qHTS Assay for Inhibitors and Substrates of Cytochrome P450 2D6 (AID 891; active = well fitted curve in the direction sought with a large enough effect; an effect the other way counts as inactive or inconclusive; note: potency is the fitted concentration of half-maximal effect; nearly all actives have a fitted effect of over 60% in size); conditions: recombinant CYP2D6, luciferin-ME EGE luminescence; series mostly up to 11.4 µM
Cytochrome P450 2D6 (Homo sapiens), sequence (P10635 whole entry, looked up): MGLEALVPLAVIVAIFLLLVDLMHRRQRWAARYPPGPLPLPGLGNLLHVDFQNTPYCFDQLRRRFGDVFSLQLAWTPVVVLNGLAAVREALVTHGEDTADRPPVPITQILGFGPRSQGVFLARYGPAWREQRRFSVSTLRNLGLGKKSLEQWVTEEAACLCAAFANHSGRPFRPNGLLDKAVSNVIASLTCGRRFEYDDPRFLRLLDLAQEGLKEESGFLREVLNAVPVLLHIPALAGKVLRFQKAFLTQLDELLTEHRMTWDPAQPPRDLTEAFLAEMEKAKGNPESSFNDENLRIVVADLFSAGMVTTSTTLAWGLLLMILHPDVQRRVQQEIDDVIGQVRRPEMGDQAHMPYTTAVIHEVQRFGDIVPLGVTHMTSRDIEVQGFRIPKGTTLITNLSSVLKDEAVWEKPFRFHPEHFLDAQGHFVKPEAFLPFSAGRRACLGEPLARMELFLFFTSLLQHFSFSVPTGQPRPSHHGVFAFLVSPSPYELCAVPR
How it was run: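 Luminescent read-out of luciferin formed by 5 nM human CYP2D6 demethylating 30 uM Luciferin-ME EGE (Km level) over 60 min at room temperature after NADPH regeneration addition. Data normalized to full inhibition by 1.43 uM quinidine.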

Nc1nc(SC/C=C\c2ccccc2)c2[nH]cnc2n1
inactive: Potency [1] > 11.4 µM | activity change, negative = inhibition [2] 6.66% | activity change, negative = inhibition [4] 24.8% | activity, negative = inhibition [5] 1.2% | Potency [6] > 46 µM | Potency [7] > 9.22 µM | Potency [8] | Potency [9] | Potency [11]
active: Potency [3] 5.01 µM | Potency [10] 2.51 µM | Potency [12] 1.58 µM

CC(C)c1ccccc1S(=O)c1ccccc1C(C)(C)O (configuration not stated)
inactive: Potency [1] > 11.4 µM | activity change, negative = inhibition [2] -11.8% | activity change, negative = inhibition [3] -10.7% [at 2.29 µM] | activity change, negative = inhibition [4] 20.3% | activity, negative = inhibition [5] 2.89% | Potency [6] > 46 µM | Potency [7] > 9.22 µM | Potency [8] | Potency [9] | Potency [11]

CN(C)C[C@H]1CCC[C@@H](CN(C)C)C1=O
inactive: Potency [1] > 11.4 µM | activity change, negative = inhibition [2] 5.24% | Potency [3] | activity change, negative = inhibition [4] -4.78% | activity, negative = inhibition [5] 3.25% | Potency [6] > 46 µM | Potency [7] > 9.22 µM | Potency [8] | Potency [9] | Potency [11]

O=C1C2=C(Nc3cc([N+](=O)[O-])ccc3N2)O[C@@H]1c1c[nH]c2ccc(COc3ccccc3)cc12
active: Potency [3] 2.51 µM
inactive: Potency [1] > 11.4 µM | activity change, negative = inhibition [2] -21.7% | activity change, negative = inhibition [4] 6.34% | activity, negative = inhibition [5] 0.333% | Potency [6] > 46 µM | Potency [7] > 9.22 µM | Potency [8] | Potency [9] | Potency [11]

C[C@@H]1Oc2ccc(C(=O)C[C@@H](C(=O)O)c3ccc4c(c3)OCO4)cc2O1
active: Potency [3] 0.794 µM
inactive: Potency [1] > 11.4 µM | activity change, negative = inhibition [2] 1.87% | activity change, negative = inhibition [4] -10.8% | activity, negative = inhibition [5] -5.57% | Potency [6] > 46 µM | Potency [7] > 9.22 µM | Potency [8] | Potency [9] | Potency [11]

COc1ccc(Oc2ncc3nc(C)c(=O)n(-c4ccc(OC)cc4)c3n2)cc1
active: Potency [3] 15.8 µM | Potency [10] 3.98 µM
inactive: Potency [1] > 11.4 µM | activity change, negative = inhibition [2] -21.8% | activity change, negative = inhibition [4] -15.1% | activity, negative = inhibition [5] -16.4% | Potency [6] > 9.22 µM | Potency [7] > 46 µM | Potency [8] | Potency [9] | Potency [11]

N#C/C(=C\NC(=S)c1ccncc1)c1nc2ccccc2s1
active: Potency [3] 3.16 µM
inactive: Potency [1] > 11.4 µM | activity change, negative = inhibition [2] -3.92% | activity change, negative = inhibition [4] 8.12% | activity, negative = inhibition [5] 11.3% | Potency [6] > 46 µM | Potency [7] > 9.22 µM | Potency [8] | Potency [9] | Potency [11]

COCCn1c(=O)c(-c2cc(F)cc(F)c2)nc2cnc(OC)nc21
active: Potency [3] 3.98 µM
inactive: Potency [1] > 11.4 µM | activity change, negative = inhibition [2] -11.6% | activity change, negative = inhibition [4] -5.01% | activity, negative = inhibition [5] -2.4% | Potency [6] > 9.22 µM | Potency [7] > 46 µM | Potency [8] | Potency [9] | Potency [11]

NC1=C(O)C(=O)[C@H](c2c[nH]c3ccc(OCc4ccccc4)cc23)O1
active: Potency [3] 3.98 µM
inactive: Potency [1] > 11.4 µM | activity change, negative = inhibition [2] -18.8% | activity change, negative = inhibition [4] 7.15% | activity, negative = inhibition [5] -6.03% | Potency [6] > 46 µM | Potency [7] > 9.22 µM | Potency [8] | Potency [9] | Potency [11]

Cn1ncc2c(NCCc3ccccc3)nc(Cl)nc21
inactive: Potency [1] > 11.4 µM | activity change, negative = inhibition [2] -2.77% | activity change, negative = inhibition [4] 2.58% | activity, negative = inhibition [5] -19.5% | Potency [6] > 46 µM | Potency [7] > 9.22 µM | Potency [8] | Potency [9] | Potency [11]
active: Potency [3] 2.51 µM | Potency [10] 2 µM | Potency [13] 126 nM | Potency [12] 0.126 µM

CC(C)(C)C(=O)[C@H]([C@@H](c1ccccc1)N1CCOCC1)N1CCOCC1
inactive: Potency [1] > 11.4 µM | activity change, negative = inhibition [2] 0.675% | Potency [3] | activity change, negative = inhibition [4] 16.7% | activity, negative = inhibition [5] 2.4% | Potency [6] > 46 µM | Potency [7] > 9.22 µM | Potency [8] | Potency [9] | Potency [11]
active: Potency [10] 2.51 µM

Source: PubChem BioAssay (NCATS)
